# According to PubChem BioAssay (NCI):
# The panel holds about 83,000 compounds, 20% with a hit somewhere; the sample as a whole holds those more often.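 Method: cells in 96-well plates; compound added at one concentration; 48 h incubation; percent growth measured; values under 10 scored active.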 A number with no mark means an inactive call. Active and inactive are the calls of the source.
# Experiments:
# Experiment in all cases: NCI-60 one-dose screen, 48 h (100 = growth as untreated, 0 = no growth, -100 = all killed)
# SR leukemia = conditions: 10 µM unless noted
# RPMI-8226 leukemia = conditions: 10 µM unless noted
# OVCAR-8 ovarian = conditions: 10 µM unless noted
# OVCAR-5 ovarian = conditions: 10 µM unless noted
# OVCAR-4 ovarian = conditions: 10 µM unless noted
# SK-OV-3 ovarian = conditions: 10 µM unless noted
# IGROV1 ovarian = conditions: 10 µM unless noted
# OVCAR-3 ovarian = conditions: 10 µM unless noted
# HS 578T breast = conditions: 10 µM
# NCI/ADR-RES ovarian = conditions: 10 µM unless noted
Compound,growth (SR leukemia),growth (RPMI-8226 leukemia),growth (OVCAR-8 ovarian),growth (OVCAR-5 ovarian) [%],growth (OVCAR-4 ovarian),growth (SK-OV-3 ovarian) [%],growth (IGROV1 ovarian),growth (OVCAR-3 ovarian),growth (HS 578T breast),growth (NCI/ADR-RES ovarian)
COc1ccc(/C=C2\CCCC3=C2N=C2SC(C)=NN2C3c2ccc(OC)c(OC)c2)cc1OC (stereo not given),14.3%,-24.9% (active),-4.14% (active),26.5,41.4%,62.8,30.4%,23.8%,86.2%,17.7%
COc1cc2nccc(Oc3ccc(NC(=O)C4(C(=O)Nc5ccc(F)cc5)CC4)cc3)c2cc1Oc1ccc(N)cn1,11.9%,48.5%,47.1%,40,29.9%,61.3,-24.1% (active),49.9%,7.33% (active),73.8%
COc1cc(-c2nc(-c3nc4cc(C(=O)c5ccccc5)ccc4[nH]3)cc3c2[nH]c2ccccc23)cc(OC)c1OC,81.6%,42%,67.4%,103,96.8%,146,107%,101%,95.7%,88.7%
O=C(Cc1ccc(Nc2ccnc(C(F)(F)F)c2)cc1)N/N=C/c1ccccc1O,98.2%,29.6%,25.6%,28.1,18.4%,17.1,18.8%,40.8%,102%,23.8%
COc1cccc(Cn2c(-c3nonc3NC(C)=O)nc3ccccc32)c1,16.3%,28.4%,50.9%,39.2,79.9%,16.9,56.8%,69.5%,23.6%,30.3%
CN1CCN(Cc2ccc(NC(=O)c3cncc(C#Cc4ncc5ccccn45)c3)cc2C(F)(F)F)CC1,15.6%,21.1%,24.7%,32.8,7.89% (active),19.6,17.9%,36.9%,7.01% (active),27.7%
CC1(C)CC[C@]2(C(=O)N3CCNCC3)CC[C@]3(C)C(=CC[C@@H]4[C@@]5(C)CCC(=O)C(C)(C)[C@@H]5CC[C@]43C)[C@@H]2C1,109%,104%,95.9%,109,103%,109,113%,118%,104%,103%
CCCCn1c(C)nc2cc(Nc3nc(Cl)nc4nc[nH]c34)ccc21,66.7%,65.4%,84.2%,80.6,78.9%,80,70.7%,91.6%,52.7%,94%
N#Cc1c(N)c(C(=O)c2ccc3c(c2)OCCO3)n2c1CCCC2,-20% (active),4.91% (active),31.5%,57.9,81.2%,31.3,10.8%,-3.73% (active),36.3%,8.36% (active)
COc1cc(OC)cc(-c2n/c(=C\c3c(O)[nH]c4ccc(Cl)cc34)cc3c2=Nc2ccccc2-3)c1,23.5%,71.2%,54.5%,114,16.1%,114,-21.3% (active),69.7%,90.4%,81.6%
CN1CCN(Cc2ccc(NC(=O)c3ccc(C#N)c(C#Cc4cnc(N)c5ncccc45)c3)cc2C(F)(F)F)CC1,9.25% (active),69.7%,12.6%,18,75.2%,97.6,55.3%,102%,68.2%,94%
COc1ccc(C2C3=C(COC3=O)N(CCO)c3cc(OC)c(OC)cc32)cc1 (stereo not given),93.1%,96.1%,108%,104,105%,106,119%,109%,106%,105%
CCCCCCCCCCCCCCCCS(=O)(=O)Nc1cc(C(=O)NN)cc(C(=O)NN)c1,56.9%,68%,77.5%,68.3,48.1%,69.8,66.3%,47.2%,81.2%,102%
COc1cc(-c2n/c(=C\c3c(O)[nH]c4cc(Cl)ccc34)cc3c2=Nc2ccccc2-3)cc(OC)c1OC,36.8%,84.6%,59.3%,102,-1.32% (active),59.4,25.2%,58.1%,50%,84.1%
CCN(CC)CCNc1c(C)cc(CO)c(Cl)c1C,104%,105%,90.3%,117,103%,120,64.8%,117%,107%,101%
CCCOC(=O)C1c2cc3c(cc2CC(C)C1C(=O)OCCC)OCO3 (stereo not given),90.7%,99.8%,102%,84.7,88.7%,101,75.8%,110%,103%,81.4%
